In ChEMBL document CHEMBL1157539, “Thousands of chemical starting points for antimalarial lead identification” (Nature, 2010):

How the values were obtained:
Assay type in all cases: functional
Plasmodium falciparum [1] = test: GSK_TCMDC: Inhibition of Plasmodium falciparum 3D7 in whole red blood cells, using parasite LDH activity as an index of growth. Test compounds present at 2uM
Plasmodium falciparum [2] = test: GSK_TCMDC: Inhibition of Plasmodium falciparum Dd2 in whole red blood cells, using parasite LDH activity as an index of growth. Test compounds present at 2uM
HepG2 = test: GSK_TCMDC: Percent inhibition of human HepG2 cell line. Test compounds present at 10uM.

SMILES | Inhibition (Plasmodium falciparum [1]) [%] | Inhibition (Plasmodium falciparum [2]) [%] | Inhibition (HepG2) [%]
Cc1ccc(-c2cc3nc4c(c(NCCCn5ccnc5)n3n2)CCC4)cc1 | 94 | 21 | 22
c1ccc(-c2cc3cccc(-c4nc5cnccc5[nH]4)c3o2)cc1 | 100 | 95 | 37
N#Cc1ccc(-c2ccc(C(=O)NCC3CCN(CCN4CCC(c5ccc6c(c5OCC(N)=O)CCCC6)CC4)CC3)cc2)cc1 | 99 | 99 | 56
Cc1ccc(NC(=O)Cc2noc(CC3CCCN3C(=O)N[C@@H](C)c3ccccc3)n2)cc1 (stereo partly drawn) | 95 | 90 | 1
CN(C)CC(=O)N(Cc1ccc(Cl)c(Cl)c1)Cc1csc(-c2ccc(CNCc3ccccc3)cc2)n1.O=C(O)C(F)(F)F | 96 | 32 | 30
CCCN1CCC=C(c2cccc(Nc3nccc(Nc4cc(OC)ccc4C)n3)c2)C1.Cl | 88 | 35 | 15
COc1cc(-c2cc(-c3ccc(OCCN(C)C)cc3)[nH]c2-c2ccncc2)ccc1Cl.Cl | 100 | 100 | 28
COc1cc(NCCCNC(=O)c2ccc(Cl)c(Cl)c2)nc2ccccc12 | 99 | 100 | 48
O=C(Nc1ccc(Cl)cc1)Nc1cccc(-c2ccc(-c3nc4ccccc4[nH]3)cc2)c1 | 87 | 6 | 19
CCc1cc2c3c(N)nc(N)nc3ccc2n1C(C)CC (stereo not drawn) | 100 | 99 | 73
O=C(/C=C/c1ccc(Cl)c(Cl)c1)NCCCCCN1CCCN(C(=O)Nc2ccc(Br)cc2)CC1 | 99 | 0 | 38
CN1CCCN(Cc2cccc(-c3ccc(NC(=O)c4cccc(C#N)c4)cc3)c2)CC1.O=C(O)C(F)(F)F | 100 | 96 | 27
COc1ccc2cc(CNCCCCCCNCc3ccc4cc(OC)ccc4c3)ccc2c1.CS(=O)(=O)O | 100 | 92 | 100
COC(=O)c1ccc(Nc2nccc(Nc3ccc(Oc4ccccc4)cc3)n2)cc1.Cl | 93 | 15 | 0
COc1ccc(-c2csc3ncnc(Cl)c23)cc1OC | 93 | 84 | 0
Cc1cc(N[C@@H](Cc2ccccc2)C(=O)NCc2cccs2)nc(NCCc2cccnc2)n1.O=C(O)C(F)(F)F | 84 | 38 | 10
Cc1cc(=O)c(-c2ccc(Oc3ccc(Cl)cc3Cl)cc2)c(C)[nH]1 | 93 | 73 | 0
CCCc1cn2c3c(cc(C(=O)N[C@@H](Cc4ccccc4)[C@H](O)CNC4CCCCC4)cc13)N(C)S(=O)(=O)CC2.O=CO | 99 | 98 | 3
CN1CCN(Cc2cccc(-c3ccc4c(Nc5ccc(F)cc5Cl)ccnc4c3)c2)CC1 | 100 | 100 | 20
Cc1ccc(C(=O)NCC2CCN(c3ccc(C(F)(F)F)cc3NC(=O)c3ccco3)CC2)cn1 | 91 | 73 | 9
COc1ccc(-c2ccc(CNC3Cc4ccccc4C3)cc2)cc1S(=O)(=O)NCCN1CCCC1.O=C(O)C(F)(F)F | 100 | 99 | 30
